Laboratory results published in ChEMBL document CHEMBL1961873, “Compounds: GSK PKIS; Assays: Nanosyn kinase panel” (2012).

How the values were obtained:
[1] = target: Sphingosine kinase 1 (Homo sapiens) (UniProt Q9NYA1); settings: at 1 µM;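 further: mean SPHK1 inhibition value reported from the GSK PKIS kinase panel screen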
[2] = target: T1, Sphingosine kinase 2 (Homo sapiens) (UniProt Q9NRA0); settings: at 0.1 µM
T1 sequence (whole entry): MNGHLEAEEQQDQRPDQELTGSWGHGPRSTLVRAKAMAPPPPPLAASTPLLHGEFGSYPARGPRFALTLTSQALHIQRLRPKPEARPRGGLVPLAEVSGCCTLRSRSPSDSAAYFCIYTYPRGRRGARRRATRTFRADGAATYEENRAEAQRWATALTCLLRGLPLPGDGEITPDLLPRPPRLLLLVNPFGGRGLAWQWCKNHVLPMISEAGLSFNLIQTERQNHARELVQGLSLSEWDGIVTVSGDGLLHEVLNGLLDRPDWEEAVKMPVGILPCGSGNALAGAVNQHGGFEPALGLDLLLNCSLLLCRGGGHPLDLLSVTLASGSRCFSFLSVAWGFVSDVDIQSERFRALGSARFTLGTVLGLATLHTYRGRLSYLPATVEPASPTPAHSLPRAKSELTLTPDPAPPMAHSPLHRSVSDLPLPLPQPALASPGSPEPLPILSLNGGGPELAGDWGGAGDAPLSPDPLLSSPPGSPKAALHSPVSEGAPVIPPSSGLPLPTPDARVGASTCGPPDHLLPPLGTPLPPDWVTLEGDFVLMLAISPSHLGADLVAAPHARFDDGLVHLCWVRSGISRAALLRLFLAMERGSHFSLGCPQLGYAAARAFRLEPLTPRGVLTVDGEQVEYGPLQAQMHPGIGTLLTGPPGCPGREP

[3] = target: T1, Sphingosine kinase 2 (Homo sapiens); settings: at 1 µM
[4] = target: Casein kinase II subunit alpha (Homo sapiens) (UniProt P68400); settings: at 0.1 µM
[5] = target: Casein kinase II subunit alpha (Homo sapiens) (UniProt P68400); settings: at 1 µM
[6] = target: T2, Inhibitor of nuclear factor kappa-B kinase subunit alpha (Homo sapiens) (UniProt O15111); settings: at 0.1 µM
T2 sequence (whole entry): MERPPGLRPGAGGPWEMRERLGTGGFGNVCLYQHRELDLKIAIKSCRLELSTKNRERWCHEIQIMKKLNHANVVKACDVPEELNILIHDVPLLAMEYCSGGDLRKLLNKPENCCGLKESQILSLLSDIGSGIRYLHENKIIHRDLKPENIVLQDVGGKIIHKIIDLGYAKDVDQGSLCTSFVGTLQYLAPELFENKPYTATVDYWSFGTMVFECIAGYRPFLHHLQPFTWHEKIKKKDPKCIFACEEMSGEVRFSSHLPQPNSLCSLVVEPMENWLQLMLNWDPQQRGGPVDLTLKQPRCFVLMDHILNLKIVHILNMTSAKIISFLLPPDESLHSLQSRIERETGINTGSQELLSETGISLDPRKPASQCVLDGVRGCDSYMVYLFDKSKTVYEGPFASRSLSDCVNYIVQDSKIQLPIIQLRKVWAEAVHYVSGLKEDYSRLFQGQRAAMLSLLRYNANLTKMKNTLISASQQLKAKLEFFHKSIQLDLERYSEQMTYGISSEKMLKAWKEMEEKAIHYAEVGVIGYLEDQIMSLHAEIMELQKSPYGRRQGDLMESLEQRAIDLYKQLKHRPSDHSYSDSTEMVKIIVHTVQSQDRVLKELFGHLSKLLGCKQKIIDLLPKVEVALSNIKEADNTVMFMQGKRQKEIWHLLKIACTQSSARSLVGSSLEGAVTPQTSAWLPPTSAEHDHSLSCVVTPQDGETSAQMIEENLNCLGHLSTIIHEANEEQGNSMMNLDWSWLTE

[7] = target: T2, Inhibitor of nuclear factor kappa-B kinase subunit alpha (Homo sapiens); settings: at 1 µM
[8] = target: T3, Inhibitor of nuclear factor kappa-B kinase subunit beta (Homo sapiens) (UniProt O14920); settings: at 0.1 µM
T3 sequence (whole entry): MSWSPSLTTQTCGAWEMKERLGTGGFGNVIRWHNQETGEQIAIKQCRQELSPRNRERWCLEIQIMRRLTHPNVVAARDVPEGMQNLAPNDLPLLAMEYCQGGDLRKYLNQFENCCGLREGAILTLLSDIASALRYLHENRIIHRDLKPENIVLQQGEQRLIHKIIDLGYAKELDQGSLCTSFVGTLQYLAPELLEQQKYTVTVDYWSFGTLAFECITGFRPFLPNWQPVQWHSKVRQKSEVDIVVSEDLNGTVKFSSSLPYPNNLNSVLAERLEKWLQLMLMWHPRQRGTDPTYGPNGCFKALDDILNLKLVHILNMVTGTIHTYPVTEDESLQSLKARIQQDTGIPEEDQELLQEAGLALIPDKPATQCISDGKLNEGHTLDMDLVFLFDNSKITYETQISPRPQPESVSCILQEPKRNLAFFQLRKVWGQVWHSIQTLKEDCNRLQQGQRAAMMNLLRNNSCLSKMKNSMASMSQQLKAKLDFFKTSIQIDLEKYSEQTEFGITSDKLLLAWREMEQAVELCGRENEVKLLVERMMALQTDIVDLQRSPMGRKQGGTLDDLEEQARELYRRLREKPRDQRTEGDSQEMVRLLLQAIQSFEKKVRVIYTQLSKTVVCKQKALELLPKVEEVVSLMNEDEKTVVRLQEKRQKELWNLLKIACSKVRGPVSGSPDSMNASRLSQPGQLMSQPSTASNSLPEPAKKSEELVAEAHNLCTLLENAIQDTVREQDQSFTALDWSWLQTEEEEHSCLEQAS

[9] = target: T3, Inhibitor of nuclear factor kappa-B kinase subunit beta (Homo sapiens); settings: at 1 µM
[10] = target: T4, Inhibitor of nuclear factor kappa-B kinase subunit epsilon (Homo sapiens) (UniProt Q14164); settings: at 0.1 µM;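 further: mean inhibition of IKKε reported, from the GSK PKIS dataset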
T4 sequence (whole entry): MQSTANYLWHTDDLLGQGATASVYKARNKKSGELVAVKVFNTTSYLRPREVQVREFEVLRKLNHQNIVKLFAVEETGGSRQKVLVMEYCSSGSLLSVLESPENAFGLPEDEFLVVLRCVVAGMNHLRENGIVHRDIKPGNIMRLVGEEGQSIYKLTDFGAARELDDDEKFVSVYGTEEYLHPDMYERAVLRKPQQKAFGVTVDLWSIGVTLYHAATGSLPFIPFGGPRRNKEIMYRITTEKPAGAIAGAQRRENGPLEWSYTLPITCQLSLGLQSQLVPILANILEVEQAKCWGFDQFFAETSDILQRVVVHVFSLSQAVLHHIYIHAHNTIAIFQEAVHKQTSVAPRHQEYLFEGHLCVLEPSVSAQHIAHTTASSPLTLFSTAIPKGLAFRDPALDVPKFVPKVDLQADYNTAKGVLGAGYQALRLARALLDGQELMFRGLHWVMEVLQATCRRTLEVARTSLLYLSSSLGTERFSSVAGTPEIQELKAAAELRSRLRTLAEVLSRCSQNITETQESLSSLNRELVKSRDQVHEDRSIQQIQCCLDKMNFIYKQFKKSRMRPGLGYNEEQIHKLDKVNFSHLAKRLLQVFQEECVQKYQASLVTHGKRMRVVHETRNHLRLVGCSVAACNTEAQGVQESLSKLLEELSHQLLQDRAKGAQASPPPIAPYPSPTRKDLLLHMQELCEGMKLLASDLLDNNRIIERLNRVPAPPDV

Sequence of Casein kinase II subunit alpha (Homo sapiens) (P68400 whole entry, looked up): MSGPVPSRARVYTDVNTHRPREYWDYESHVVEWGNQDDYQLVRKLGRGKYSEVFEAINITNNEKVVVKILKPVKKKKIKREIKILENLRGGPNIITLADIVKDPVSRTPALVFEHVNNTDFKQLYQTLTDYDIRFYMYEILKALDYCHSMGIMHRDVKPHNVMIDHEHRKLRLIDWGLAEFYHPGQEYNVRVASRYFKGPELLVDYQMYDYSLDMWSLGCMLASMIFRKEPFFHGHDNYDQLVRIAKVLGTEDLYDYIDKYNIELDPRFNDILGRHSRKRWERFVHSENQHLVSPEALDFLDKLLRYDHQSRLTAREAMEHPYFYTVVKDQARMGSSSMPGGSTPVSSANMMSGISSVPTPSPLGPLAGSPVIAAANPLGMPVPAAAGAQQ
Sequence of Sphingosine kinase 1 (Homo sapiens) (Q9NYA1 whole entry): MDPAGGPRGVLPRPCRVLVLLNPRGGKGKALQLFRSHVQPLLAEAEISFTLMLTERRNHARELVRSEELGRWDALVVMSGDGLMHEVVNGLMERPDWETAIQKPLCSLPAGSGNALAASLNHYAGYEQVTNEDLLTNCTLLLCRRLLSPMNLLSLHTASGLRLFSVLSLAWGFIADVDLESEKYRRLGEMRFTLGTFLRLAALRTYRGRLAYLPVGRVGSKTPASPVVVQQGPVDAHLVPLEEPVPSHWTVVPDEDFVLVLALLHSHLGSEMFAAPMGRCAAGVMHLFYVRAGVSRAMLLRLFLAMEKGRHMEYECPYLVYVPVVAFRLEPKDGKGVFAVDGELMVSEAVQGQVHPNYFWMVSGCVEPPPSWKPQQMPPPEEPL

## COc1cc2ncn(-c3cc(OCc4ccccc4C(F)(F)F)c(C(N)=O)s3)c2cc1OC
[1]
  inhibition: -5.26%
[2]
  inhibition: 0.75%
[3]
  inhibition: -2%
[4]
  inhibition: 7.47%
[5]
  inhibition: 8.83%
[6]
  inhibition: 9.42%
[7]
  inhibition: 3.6%
[8]
  inhibition: 5.69%
[9]
  inhibition: 5.75%
[10]
  inhibition: 6.51%
